# Screens from PubChem BioAssay.
# The full list was thinned out, with hits kept by preference.
# RMI-FANCM inh: blocks RMI1/RMI2 complex binding to FANCM MM2 peptide | Fluorescence polarization, RMI core complex with F-MM2 peptide; active compounds read low | FP signal (polarization) at 33 µM | 70,000 tested, 0.58% active | AID 1159607; in the data active = FP signal below about 40
# An asterisk follows results filed as active; ! = not active in a repeat.
SMILES,RMI-FANCM inh
NC(CO)C(=O)NNCc1ccc(O)c(O)c1O (configuration not stated),-13*!
Cc1ccc(C(=O)CSc2nnc3c(n2)[nH]c2ccccc23)cc1,2*
O=C(Nc1ccc2c(c1)CN(S(=O)(=O)c1ccccc1)CC2)c1c(F)cccc1Cl,71
Cc1cc(C(=O)Nc2nc(-c3nc4ccccc4s3)cs2)on1,75
COc1cccc(CNC(=O)Cn2c(C)nc3c(sc4cccc(F)c43)c2=O)c1,89
CCOC(=O)N1CCc2c(sc(NC(=O)c3ccccc3C)c2C(=O)OC)C1,69
COc1ccc(Cc2nc3ccccc3[nH]2)cc1,62
Cc1ccc(C(C)C)cc2c(C)ccc1-2,52
CCOC(=O)c1sc(NC(=O)c2cc(=O)c3ccccc3o2)cc1C,62
NC(=O)N1c2ccccc2CC(=O)c2ccccc21,-8*!
O=C(Nc1cccc2c1C(=O)c1ccccc1C2=O)c1ccc([N+](=O)[O-])cc1,53
CC(Cn1cnc2ccccc21)C(=O)N/N=C\c1ccccn1 (configuration not stated),60
C[C@]12CC=CCC1CCC1C2CC[C@](C)(C(=O)O)C1/C=C1/Nc2ccccc2C1=O (some centres not stated),35*!
C(/C=C/c1ccco1)=N/Nc1nnc(-c2ccccc2)c(-c2ccccc2)n1,21*
Cn1nc2c(c1NC(=O)/C=C/c1cccs1)CCC2,37*
Clc1cc(Cl)cc(C=NCc2ccccc2)c1,21*
O=C(CCS(=O)(=O)c1ccc(F)cc1)Nc1nnc(-c2cccnc2)o1,57
Fc1cccc2sc(Nc3nc4c(F)cccc4s3)nc12,70
COc1ccc2nc(-c3ccc(Cl)c(NC(=O)c4ccccc4C)c3)cn2n1,33*
CCc1ccccc1NC(=O)c1cccc(-n2cnc3c(sc4nc(C)cc(C)c43)c2=O)c1,64
O=C1/C(=C/c2ccc(Cl)cc2)Oc2cc(O)ccc21,-17
COCC(=O)N1CCCc2ccc(NS(=O)(=O)Cc3cccc(C)c3)cc21,73
CCOC(=O)N1CCc2c(sc(NC(=O)c3ccc(Br)s3)c2-c2nc3ccccc3s2)C1,6*
CCS(=O)(=O)c1ccc(C(=O)N=c2sc3cccc(Cl)c3n2C)cc1,92
CN(C)c1cc(N2CCNCC2)nc(N(C)C)c1C#N,59
SMILES,RMI-FANCM inh
O=C(CSc1nc(SCC(=O)c2ccccc2)c2c3c(sc2n1)CCC3)c1ccccc1,79
COCC(=O)N1CCCc2ccc(NS(=O)(=O)c3ccc(OC)cc3C)cc21,72
COc1ccc(C(=O)Nc2ccc3c(c2)OCC(C)(C)C(=O)N3CC(C)C)cc1OC,87
COc1cc(OC)cc(C(=O)NCC(c2cccc3ccccc23)N(C)C)c1 (configuration not stated),54*
Cc1ccc2occ(C=O)c(=O)c2c1,17*
O=C(Nc1ccc2c(c1)CN(C(=O)C1CC1)CC2)c1c(F)cccc1Cl,75
O=C(Cc1ccc([N+](=O)[O-])cc1)N/N=C\c1cn(-c2ccccc2)nc1-c1ccccc1,53
O=C(CCS(=O)(=O)c1ccc(Cl)cc1)Nc1nnc(-c2ccc3c(c2)OCO3)o1,69
O=C(CCCSc1ccccc1)N(Cc1ccncc1)c1nc2c(F)cccc2s1,59
N=C(N)c1ccc(N)cc1,55
CCOC(=O)c1c(C)noc1-c1csc(-c2ccccc2)n1,58
Cc1cc(C)cc(C(=O)NCCn2cc(SCC(=O)Nc3ccc(OC(F)(F)F)cc3)c3ccccc32)c1,64
N#Cc1c(-c2ccco2)c2c([nH]c1=O)-c1ccccc1OC2,-3*
CCc1cc(=O)[nH]c(-n2nc(C)cc2NC(=O)c2cccs2)n1,55
O=C(Nc1nc(CCC(=O)N2CCc3ccccc32)cs1)c1ccc[nH]c1=O,53
COCCNC(=O)Cc1cn(Cc2ccc(F)cc2)c2ccccc12,65
COc1ccc(OC)c(/C=C2\SC(=S)N(c3ccc(O)c(C(=O)O)c3)C2=O)c1,70
CCOC(=O)N1CCc2c(sc(NC(=O)CS(=O)(=O)c3ccc(C)cc3)c2C(N)=O)C1,63
Cc1sc2ncnc(SC(c3ccccc3)c3ccccc3)c2c1-c1ccc(Cl)cc1,72
C/C=C/C(=O)Nc1cc(C)nn1-c1nc2c(c(=O)[nH]1)CCC2,70
CCc1c2c(nc3sc(C(=O)Nc4ccc(-c5nc6ccccc6s5)cc4)c(N)c13)CC(C)(C)CC2=O,96
Oc1c(Cl)cc(Cl)cc1/C=N\NC(=S)NC1CC2CCC1C2 (configuration not stated),11*
CN(C)c1ccc(C(=O)N/N=C\c2cc(Cl)cc(Cl)c2O)cc1,52
COCCN1CCCc2ccc(NS(=O)(=O)c3ccc(F)cc3F)cc21,18*
CN1CCc2c(sc3nc(NC(=O)c4ccc(OC(F)(F)F)cc4)sc(=O)c23)C1,60
SMILES,RMI-FANCM inh
Cn1c(SCC(=O)NCc2ccc(Cl)cc2)nc2c(-c3ccccc3)c[nH]c2c1=O,74
Cc1nn(-c2ccccc2)c(C)c1C(=O)Nc1ccc2c(c1)OCO2,53
C(=C\c1ccccc1)/CN1CCN(C(c2ccccc2)c2ccccc2)CC1,54
CCNc1nc(SCC(=O)NC(=O)Nc2ccccc2)nc2sc3c(c12)CCN(C)C3,33*!
COc1ccc(-c2noc(CS(=O)(=O)c3ccc(Br)cc3)n2)cc1OC,72
Cc1cc(Sc2nnc(N=CN(C)C)s2)c2ccccc2n1,56
O=C1Nc2ccccc2Nc2c1cc([N+](=O)[O-])cc2[N+](=O)[O-],66
CC1CCc2c(sc3nc(SCC(=O)Nc4nsc(-c5ccccc5)n4)n(-c4ccccc4)c(=O)c23)C1 (configuration not stated),48
O=C(NCC1CCN(C2CCCC2)CC1)C(=O)Nc1cccc(C(F)(F)F)c1,80
COc1ccc(-c2c(C#N)c(SCC(=O)c3ccc4c(c3)OCO4)nc3c2C(=O)CC(C)(C)C3)cc1,143
COc1cc(-c2ccc(=O)n(CC(=O)Nc3ccc(F)cc3F)n2)cc(OC)c1OC,56
CCOc1ccc(S(=O)(=O)NCC(=O)N2CCOC(c3ccccc3)C2)cc1F (configuration not stated),75
c1cc(-c2nn[nH]n2)ccn1,66
Cc1ccnc(NS(=O)(=O)c2ccc(NC(=O)/C=C/c3ccc([N+](=O)[O-])s3)cc2)n1,78
O=C(Cc1csc(SCc2ccc(Br)cc2)n1)NCc1cccs1,80
Cc1c2c(n3c(nc4ccccc43)c1C#N)N(C(C)c1ccccc1)CC2 (configuration not stated),79
COC(=O)c1sc(-c2ccccc2)cc1NC(=O)c1ccccc1Cl,61
O=C(CSc1nc2sc3c(c2c(=O)n1-c1ccccc1)CCCCC3)Nc1ccccc1,71
Cc1ccc(N/C=C(\C#N)c2nc3ccccc3[nH]2)cc1,63
CCOc1ccc(-c2csc(-n3nc(C)cc3NC(=O)C34CC5CC(CC(C5)C3)C4)n2)cc1,72
CCOC(=O)c1c(NC(=O)c2ccc(Br)s2)sc(C)c1C,79
Cc1cc(-c2nnc(NC(=O)c3ccnn3C)o2)nn1C,70
Cc1nn(C2CCS(=O)(=O)C2)c2nc(-c3ccco3)cc(C(=O)Nc3ccc(F)c(F)c3)c12 (configuration not stated),69
COc1ccc(/C=N\NC(=O)c2cccn2-c2ccc(F)cc2)cc1,58
